sEH inhibitor – soluble epoxide hydrolase inhibitors, primary screen, biochemical, human sEH | Bifunctional epoxide hydrolase 2 (Homo sapiens), P34913 | recombinant human sEH enzymatic activity assay | inhibition, % at 2 µM | 91,000 compounds, 0.34% hits | AID 707, 2007; in the data active means inhibition above about 80%
Target sequence (P34913 whole entry, looked up): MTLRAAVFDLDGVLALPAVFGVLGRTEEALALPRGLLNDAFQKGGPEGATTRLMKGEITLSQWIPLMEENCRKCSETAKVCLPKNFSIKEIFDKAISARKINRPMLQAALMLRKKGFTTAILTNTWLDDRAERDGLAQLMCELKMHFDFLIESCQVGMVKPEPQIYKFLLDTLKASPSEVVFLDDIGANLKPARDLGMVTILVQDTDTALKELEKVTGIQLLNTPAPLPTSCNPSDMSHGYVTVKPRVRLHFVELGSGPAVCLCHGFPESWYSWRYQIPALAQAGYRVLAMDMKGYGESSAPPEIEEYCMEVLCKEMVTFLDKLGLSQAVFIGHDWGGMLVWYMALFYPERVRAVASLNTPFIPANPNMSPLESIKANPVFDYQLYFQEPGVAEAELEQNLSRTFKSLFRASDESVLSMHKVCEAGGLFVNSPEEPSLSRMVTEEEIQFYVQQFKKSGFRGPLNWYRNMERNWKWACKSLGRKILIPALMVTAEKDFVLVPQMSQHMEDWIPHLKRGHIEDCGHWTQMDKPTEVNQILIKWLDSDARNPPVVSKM
PLAP act – PLAP enzyme activators, biochemical, luminescence, HTS. Alkaline phosphatase, placental type (Homo sapiens), P05187. purified PLAP enzyme, luminescent substrate read-out; stronger effect = higher value. activation fold at 20 µM. 96,000 compounds, 1.2% hits. AID 696, 2007; in the data active means activation fold above about 2
LYP inh 2 – PTPN22 phosphatase inhibitors, primary screen, biochemical, DiFMUP fluorescence, 2 µM; Tyrosine-protein phosphatase non-receptor type 22 (Homo sapiens), Q9Y2R2; recombinant LYP catalytic domain; inhibition, % at 2 µM; 96,000 compounds, 0.21% hits;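 active means inhibition at 2 µM at or above a set limit, the screen mean plus 3 SD, cut at about 24% in these data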
EphB4 antag – EphB4-ephrin-B2 interaction antagonists, primary screen, biochemical, TNYL-RAW peptide probe, fluorescence polarization; EphB4 LBD / TNYL-RAW-Alexa532 peptide; inhibition, % at 7 µM; 97,000 compounds, 0.15% hits; AID 720, 2007;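 active means inhibition above the screen-wide mean inhibition plus 3 SD, cut at about 15% in these data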
PTPN22 act – LYP phosphatase activators, primary screen, biochemical, DiFMUP fluorescence, 2 µM; Tyrosine-protein phosphatase non-receptor type 22 (Homo sapiens), Q9Y2R2; recombinant LYP; 0 = plate median, 100 = signal doubled; activation, % at 2 µM; 96,000 compounds, 0.11% hits; AID 697, 2007;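 active means activation at 2 µM above a set limit, the mean plus 5 SD, cut at about 37% in these data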
sEH activator – soluble epoxide hydrolase activators, primary screen, biochemical, human sEH | AID 717, 2007 | purified human sEH enzymatic activity, activator screen | activation, % at 2 µM | Bifunctional epoxide hydrolase 2 (Homo sapiens), P34913 | 91,000 compounds, 0.04% hits; in the data active means activation above about 37%
Each line names hits and unclear results; the compound was inactive in the other large screens. The list is not random: actives were taken first. Their share in the collection is about 1.6%.

Cc1ccc(C2C3=C(CC(C)(C)CC3=O)Nc3n[nH]c(C)c32)cc1 (stereo unspecified)	PLAP act 2
CCn1c(SCC(=O)O)nnc1C1CCCCC1	none
Cc1c(C(=O)N(C)C)sc2nc(-c3ccccn3)[nH]c(=O)c12	PLAP act 2.9
Cc1c(C(=O)OC(C)C)nnn1-c1nonc1N	none (no result: PLAP act)
OC(COc1ccc2c(c1)CCC2)CN1CCN(c2ccccc2F)CC1 (stereo unspecified)	none
CCn1ncc(C2=NOC(C(=O)NCCc3ccccc3)C2)c1C (stereo unspecified)	none
COC(=O)CN1C(=S)N(Cc2ccccc2)C(=O)C1CC(=O)Nc1ccc(Br)cc1 (stereo unspecified)	none
CC(=O)Nc1nc(SCCCc2ccccc2)n[nH]1	PLAP act 2.4
O=C1CC(N2CCN(c3ccc(S(=O)(=O)N4CCCC4)cc3)CC2)C(=O)N1c1ccc(F)cc1 (stereo unspecified)	none
COc1cc2ccccc2cc1-c1nnc(COc2ccccc2)o1	none
O=C(NNC(=O)c1cc2cc3ccccc3nc2s1)c1cccc(Cl)c1	LYP inh 2 27.1
CCCCNS(=O)(=O)c1ccc2nc(SCC(=O)c3ccccc3OC)[nH]c2c1	PLAP act 2.2
Cc1ncsc1C(=O)NCc1ccc(N2CCCC2=O)cc1	none
COc1ccc2nc(NC(=O)C(NS(=O)(=O)c3cccc4nsnc34)C(C)C)sc2c1 (stereo unspecified)	PLAP act 2.1
Cn1c(SCc2nc3ccccc3[nH]2)nnc1-c1cccnc1	none
O=C(Nc1ccc(Cl)c(C(F)(F)F)c1)C1CCCN(S(=O)(=O)c2cnc[nH]2)C1 (stereo unspecified)	sEH inhibitor 91.8
Cc1ccc2c(C)nc(Nc3nc(CSc4nnc(C)s4)cc(=O)[nH]3)nc2c1	none
O=c1c2ccccc2nc2n1CC/C2=C/N1CCN(c2cccc(C(F)(F)F)c2)CC1	none
CNC(=O)c1c(N)sc2c1CCCCC2	none
CCOc1ccc(-c2nnc(SCc3nc4ccccc4[nH]3)n2N)cc1	PLAP act 2.4
CCOC(=O)c1sc2nc(C)c3c(c2c1N)CC(C)(C)OC3	EphB4 antag 15.4
O=C(Nc1ccc2oc(-c3ccccc3F)nc2c1)c1ncn[nH]1	none (no result: PLAP act)
CCCc1cc(=O)[nH]c(-n2[nH]c3c(c2=O)CCCC3)n1	PLAP act 2.3
Cc1ccc(-n2c(-c3c(-c4ccccc4)noc3C)n[nH]c2=S)cc1	PLAP act 2.1
O=C(CN(C(=O)CSc1nc2ccccc2o1)c1ccccc1)NC1CCCCC1	none
CC(=O)c1cccc(NC(=O)Nc2cccnc2)c1	none (no result: PLAP act)
O=C(Nc1ccc(Cc2ccncc2)cc1)C1CCC(N2C(=O)C3CC=CCC3C2=O)CC1 (stereo unspecified)	none
O=c1c(-c2nc3ccccc3o2)c2oc3ccccc3n2c2ccccc12	none
O=C(Nc1ccc(N2CCN(C(=O)c3ccco3)CC2)cc1)C(c1ccccc1)c1ccccc1	PLAP act 2.5
C=CCNC(=S)NNC(=O)c1cccn(Cc2cccc(Cl)c2)c1=O	LYP inh 2 56.0
CC(c1ccccc1)N1CCn2c(nc3cc(NC(=O)NC4CCCCC4)ccc32)C1 (stereo unspecified)	sEH inhibitor 97.2, PLAP act 2.9
Cc1ccc(NC(=O)C2CCN(C(=O)NC3CCCCC3)CC2)cc1Cl	none
COc1ccc(-c2nnn(CC(=O)N(C3CCCC3)C(C)C(=O)NC3CCCC3)n2)cc1OC (stereo unspecified)	none
COc1cc(OC)cc(-c2nnc(Nc3nc4c(F)cccc4s3)o2)c1	PLAP act 2.6
CCc1cccc(NC(=O)NC2CCCCC2)c1	sEH inhibitor 94.2
C=CCNC(=S)NNC(=O)c1cccn(Cc2ccc(Cl)cc2)c1=O	LYP inh 2 52.8
O=C(Nc1ccc(Cc2ccncc2)cc1)C1CCC(N2C(=O)C3C4C=CC(C4)C3C2=O)CC1 (stereo unspecified)	PLAP act 2.1
COc1ccc(N2CCN(CC(O)COc3ccc4c(c3)CCC4)CC2)cc1 (stereo unspecified)	PLAP act 2
COc1cc(C2C(C#N)=C(N)Oc3n[nH]c(C)c32)cc2c1OCO2 (stereo unspecified)	PLAP act 2 (no result: sEH inhibitor, LYP inh 2, EphB4 antag, PTPN22 act, sEH activator)
CC(=O)Nc1cccc(Oc2ccc(-c3noc(C)n3)cc2)c1	none
CCN(CC)CCNC(=O)C12CC3CC(C)(CC(C)(C3)C1)C2	PLAP act 2.1
CCc1cccc(NC(=O)C2CCCC2)c1	none
COc1ccc(-c2nnn(CC(=O)N(C3CCCCC3)C(C)C(=O)NC3CCCC3)n2)cc1OC (stereo unspecified)	PLAP act 2
CCn1c(C)nc2cc(C(=O)OC(C(F)(F)C(F)F)C(F)(F)C(F)F)ccc21	none
Cc1ccccc1-c1nc(CN2CCC(C(=O)NCc3cccs3)CC2)c(C)o1	PLAP act 2.6
COc1ccc(S(=O)(=O)N2CC3CCCN3c3ccc(C(F)(F)F)cc32)cc1 (stereo unspecified)	none
Cn1nc(-c2ccc(OCC(=O)NCC3CCCO3)cc2)c2ccccc2c1=O (stereo unspecified)	none
Nn1c(-c2ccco2)n[nH]c1=S	none
Cc1ccc2nc(Nc3nc(CSc4nnnn4-c4ccccc4)cc(=O)[nH]3)nc(C)c2c1	PLAP act 2.8
CCn1c(C)nc2cc(C(=O)NNS(=O)(=O)c3c(C)c(C)cc(C)c3C)ccc21	PLAP act 2
Cc1ccc(NC(=O)NC2CCCCC2)cc1Cl	sEH inhibitor 95.1
Cc1ccc(CSc2nnc(-c3ccccc3N)c(=O)[nH]2)cc1	LYP inh 2 28.9
CC(C)c1ccc(C2NC(C(=O)O)CS2)cc1 (stereo unspecified)	PLAP act 2
Clc1ccccc1-c1nnc2sc(-c3ccccn3)nn12	sEH activator 37.7 (no result: PLAP act)
COc1ccc(S(=O)(=O)N2CC3CCCN3c3cc(C(F)(F)F)ccc32)cc1 (stereo unspecified)	LYP inh 2 25.0
COc1cccc2cc(C(=O)NCc3ccco3)c(=Nc3ccc(C(=O)O)cc3)oc12	none
CN1CCN(S(=O)(=O)c2cccc([N+](=O)[O-])c2)CC1	sEH activator 38.6 (no result: PLAP act)
COc1ccc(-c2nnc(Nc3nc4c(OC)cccc4s3)o2)cc1	PLAP act 2.3
CN(C)c1ncnc2c1NC1=C(S2)C(=NCCCC(=O)O)CC(C)(C)C1	PLAP act 2

Compound activity deposited in PubChem BioAssay by several laboratories.
